Source: the supplement of paper PMC11732987, “Enantioselective OTUD7B fragment discovery through chemoproteomics screening and high-throughput optimisation” (Communications Chemistry, 2025)

How the values were obtained:
Experiment in all cases: log2 ratio of Biotin-Ahx-Ub-VS probe labelling (fragment/DMSO); higher = less target engagement (more negative = stronger competition), active = hit call of the paper (q ≤ 0.05, log2 ratio ≤ -1)
Details in all cases: compound concentration: 200 uM; treatment time: 3 h
[1] = target: T1, USP42 (UniProt Q9H9J4)
T1 sequence (whole entry): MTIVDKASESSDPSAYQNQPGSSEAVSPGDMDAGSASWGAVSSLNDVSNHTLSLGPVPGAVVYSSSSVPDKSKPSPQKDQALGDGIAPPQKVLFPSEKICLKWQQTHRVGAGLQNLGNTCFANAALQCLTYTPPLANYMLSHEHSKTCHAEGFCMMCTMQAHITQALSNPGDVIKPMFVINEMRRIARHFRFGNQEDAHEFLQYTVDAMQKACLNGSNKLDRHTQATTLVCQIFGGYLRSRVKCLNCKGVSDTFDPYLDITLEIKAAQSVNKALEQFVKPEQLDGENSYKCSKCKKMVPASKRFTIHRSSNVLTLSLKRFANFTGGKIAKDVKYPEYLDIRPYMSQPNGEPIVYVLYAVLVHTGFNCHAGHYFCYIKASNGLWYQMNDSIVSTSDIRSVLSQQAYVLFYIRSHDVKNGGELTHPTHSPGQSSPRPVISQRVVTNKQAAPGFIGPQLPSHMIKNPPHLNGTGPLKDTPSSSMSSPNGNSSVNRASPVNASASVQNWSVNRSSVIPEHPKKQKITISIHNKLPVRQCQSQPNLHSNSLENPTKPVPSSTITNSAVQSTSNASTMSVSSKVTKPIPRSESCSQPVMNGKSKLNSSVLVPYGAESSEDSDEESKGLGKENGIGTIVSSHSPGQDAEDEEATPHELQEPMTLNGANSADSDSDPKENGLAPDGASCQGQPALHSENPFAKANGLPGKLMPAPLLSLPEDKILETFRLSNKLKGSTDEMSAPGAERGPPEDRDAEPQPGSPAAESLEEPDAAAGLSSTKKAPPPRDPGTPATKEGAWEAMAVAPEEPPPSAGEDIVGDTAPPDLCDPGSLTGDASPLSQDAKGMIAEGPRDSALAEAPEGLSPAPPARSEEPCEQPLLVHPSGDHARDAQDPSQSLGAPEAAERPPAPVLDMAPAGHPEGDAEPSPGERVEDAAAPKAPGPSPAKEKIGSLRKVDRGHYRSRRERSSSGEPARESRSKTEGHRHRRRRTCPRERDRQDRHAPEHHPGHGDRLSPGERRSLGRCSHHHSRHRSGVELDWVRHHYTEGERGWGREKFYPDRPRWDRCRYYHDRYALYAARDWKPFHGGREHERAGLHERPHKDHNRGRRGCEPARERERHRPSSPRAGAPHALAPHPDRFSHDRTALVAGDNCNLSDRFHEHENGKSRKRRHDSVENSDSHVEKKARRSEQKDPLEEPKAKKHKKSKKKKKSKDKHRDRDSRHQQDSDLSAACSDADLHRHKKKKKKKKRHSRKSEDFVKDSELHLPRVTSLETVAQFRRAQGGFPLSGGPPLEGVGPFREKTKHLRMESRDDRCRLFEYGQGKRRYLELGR
How it was run: (§1)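 Triplicate samples of HEK293T lysate, 495 µg each, received fragment at 200 µM or vehicle for 3 h, followed by Biotin-Ahx-Ub-VS (0.5 µM final) for 1 h. After NeutrAvidin enrichment of labelled DUBs and LysC/trypsin digestion, peptides were run by diaPASEF LC-MS/MS. The values are average log2 fragment/vehicle ratios from global-median-normalised Spectronaut label-free quantities, tested by unpaired t-test on proteins having ≥2 unique peptides.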

[2] = target: USP46 (UniProt P62068)
How it was run: as §1

[3] = target: T2, USP47 (UniProt Q96K76)
T2 sequence (whole entry): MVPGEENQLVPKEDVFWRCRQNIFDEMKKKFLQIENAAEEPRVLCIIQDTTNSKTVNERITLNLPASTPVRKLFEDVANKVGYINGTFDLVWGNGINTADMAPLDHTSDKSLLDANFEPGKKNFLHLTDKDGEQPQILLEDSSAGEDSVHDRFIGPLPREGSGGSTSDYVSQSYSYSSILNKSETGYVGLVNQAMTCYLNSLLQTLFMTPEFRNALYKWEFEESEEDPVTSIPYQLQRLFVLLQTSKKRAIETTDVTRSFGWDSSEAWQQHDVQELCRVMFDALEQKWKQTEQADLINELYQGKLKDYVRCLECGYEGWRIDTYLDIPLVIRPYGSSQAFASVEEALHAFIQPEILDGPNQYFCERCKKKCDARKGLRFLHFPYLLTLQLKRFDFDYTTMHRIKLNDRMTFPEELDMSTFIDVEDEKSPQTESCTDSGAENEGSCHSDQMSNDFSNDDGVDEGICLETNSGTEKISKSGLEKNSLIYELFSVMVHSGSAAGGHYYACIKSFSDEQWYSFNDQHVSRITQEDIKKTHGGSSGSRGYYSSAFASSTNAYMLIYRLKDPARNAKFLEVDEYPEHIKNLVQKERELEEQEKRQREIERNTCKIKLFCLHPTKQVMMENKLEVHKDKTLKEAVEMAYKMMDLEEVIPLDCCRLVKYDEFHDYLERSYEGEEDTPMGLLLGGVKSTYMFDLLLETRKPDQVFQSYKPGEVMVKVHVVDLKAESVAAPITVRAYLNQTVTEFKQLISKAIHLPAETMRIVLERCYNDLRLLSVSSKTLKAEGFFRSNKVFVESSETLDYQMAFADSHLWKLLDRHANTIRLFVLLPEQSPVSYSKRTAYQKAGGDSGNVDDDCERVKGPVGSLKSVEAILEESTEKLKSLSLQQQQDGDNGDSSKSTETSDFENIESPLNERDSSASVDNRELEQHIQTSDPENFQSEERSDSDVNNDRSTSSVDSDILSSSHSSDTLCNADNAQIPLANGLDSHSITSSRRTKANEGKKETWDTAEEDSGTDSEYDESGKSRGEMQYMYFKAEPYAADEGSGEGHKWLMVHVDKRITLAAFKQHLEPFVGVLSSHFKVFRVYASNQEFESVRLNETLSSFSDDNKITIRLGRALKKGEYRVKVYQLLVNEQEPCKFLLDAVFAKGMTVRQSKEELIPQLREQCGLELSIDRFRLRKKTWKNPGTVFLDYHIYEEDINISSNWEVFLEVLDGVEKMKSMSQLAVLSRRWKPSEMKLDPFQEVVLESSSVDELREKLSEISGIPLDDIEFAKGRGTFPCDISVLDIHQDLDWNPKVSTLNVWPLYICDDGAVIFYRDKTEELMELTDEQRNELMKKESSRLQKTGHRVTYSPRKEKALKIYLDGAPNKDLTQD
How it was run: as §1

[4] = target: T3, USP48 (UniProt Q86UV5)
T3 sequence (whole entry): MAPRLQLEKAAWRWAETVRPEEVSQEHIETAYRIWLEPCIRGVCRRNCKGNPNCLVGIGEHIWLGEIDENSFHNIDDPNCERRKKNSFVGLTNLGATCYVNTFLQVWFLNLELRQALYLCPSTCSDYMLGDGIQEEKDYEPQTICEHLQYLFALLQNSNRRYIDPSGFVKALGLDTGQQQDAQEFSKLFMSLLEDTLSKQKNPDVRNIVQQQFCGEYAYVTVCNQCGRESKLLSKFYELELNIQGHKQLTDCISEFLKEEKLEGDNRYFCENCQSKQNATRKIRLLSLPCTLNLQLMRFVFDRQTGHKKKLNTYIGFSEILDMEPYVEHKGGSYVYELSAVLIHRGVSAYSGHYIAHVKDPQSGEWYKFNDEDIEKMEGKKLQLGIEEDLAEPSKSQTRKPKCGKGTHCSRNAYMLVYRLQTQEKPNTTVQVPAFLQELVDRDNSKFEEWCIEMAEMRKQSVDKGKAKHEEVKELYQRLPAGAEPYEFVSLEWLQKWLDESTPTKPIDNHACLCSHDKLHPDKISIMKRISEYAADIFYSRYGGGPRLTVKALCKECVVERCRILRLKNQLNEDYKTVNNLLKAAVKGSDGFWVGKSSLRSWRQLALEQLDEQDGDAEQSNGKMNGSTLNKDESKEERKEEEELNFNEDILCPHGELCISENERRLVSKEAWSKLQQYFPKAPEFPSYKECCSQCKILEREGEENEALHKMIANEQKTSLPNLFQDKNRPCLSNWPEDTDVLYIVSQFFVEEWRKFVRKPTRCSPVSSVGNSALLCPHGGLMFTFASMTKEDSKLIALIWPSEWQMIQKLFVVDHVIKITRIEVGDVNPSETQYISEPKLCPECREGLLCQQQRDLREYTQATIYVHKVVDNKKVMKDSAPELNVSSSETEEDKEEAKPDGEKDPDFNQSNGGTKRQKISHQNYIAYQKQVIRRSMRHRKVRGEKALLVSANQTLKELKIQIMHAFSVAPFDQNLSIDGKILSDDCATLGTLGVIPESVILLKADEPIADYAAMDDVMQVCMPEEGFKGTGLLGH
How it was run: as §1

[5] = target: T4, USP5 (UniProt P45974)
T4 sequence (whole entry): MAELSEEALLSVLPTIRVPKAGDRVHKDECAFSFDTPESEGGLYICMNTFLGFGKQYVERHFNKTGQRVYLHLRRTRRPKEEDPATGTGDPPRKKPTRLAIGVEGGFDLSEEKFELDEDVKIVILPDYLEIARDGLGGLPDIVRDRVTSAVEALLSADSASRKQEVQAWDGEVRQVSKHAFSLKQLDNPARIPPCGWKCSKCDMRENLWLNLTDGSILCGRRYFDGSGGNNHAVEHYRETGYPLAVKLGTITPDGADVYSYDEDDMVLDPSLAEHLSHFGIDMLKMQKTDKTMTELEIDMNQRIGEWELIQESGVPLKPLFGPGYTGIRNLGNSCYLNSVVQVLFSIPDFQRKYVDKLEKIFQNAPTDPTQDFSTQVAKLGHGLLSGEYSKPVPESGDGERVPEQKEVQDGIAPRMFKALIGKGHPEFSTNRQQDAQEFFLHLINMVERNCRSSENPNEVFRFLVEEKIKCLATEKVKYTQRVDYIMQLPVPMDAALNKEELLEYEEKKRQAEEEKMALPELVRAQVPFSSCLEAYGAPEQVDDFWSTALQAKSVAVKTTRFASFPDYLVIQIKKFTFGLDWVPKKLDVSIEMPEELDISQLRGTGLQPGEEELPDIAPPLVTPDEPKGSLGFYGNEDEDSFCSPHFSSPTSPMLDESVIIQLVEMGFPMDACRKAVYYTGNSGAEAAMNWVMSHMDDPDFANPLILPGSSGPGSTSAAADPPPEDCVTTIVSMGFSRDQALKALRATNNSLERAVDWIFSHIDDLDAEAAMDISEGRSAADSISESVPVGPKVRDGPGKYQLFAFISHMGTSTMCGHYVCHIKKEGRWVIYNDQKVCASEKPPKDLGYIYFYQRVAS
How it was run: as §1

[6] = target: USP54 (UniProt Q70EL1)
How it was run: as §1

[7] = target: USP7 (UniProt Q93009)
How it was run: as §1

[8] = target: T5, USP8 (UniProt P40818)
T5 sequence (whole entry): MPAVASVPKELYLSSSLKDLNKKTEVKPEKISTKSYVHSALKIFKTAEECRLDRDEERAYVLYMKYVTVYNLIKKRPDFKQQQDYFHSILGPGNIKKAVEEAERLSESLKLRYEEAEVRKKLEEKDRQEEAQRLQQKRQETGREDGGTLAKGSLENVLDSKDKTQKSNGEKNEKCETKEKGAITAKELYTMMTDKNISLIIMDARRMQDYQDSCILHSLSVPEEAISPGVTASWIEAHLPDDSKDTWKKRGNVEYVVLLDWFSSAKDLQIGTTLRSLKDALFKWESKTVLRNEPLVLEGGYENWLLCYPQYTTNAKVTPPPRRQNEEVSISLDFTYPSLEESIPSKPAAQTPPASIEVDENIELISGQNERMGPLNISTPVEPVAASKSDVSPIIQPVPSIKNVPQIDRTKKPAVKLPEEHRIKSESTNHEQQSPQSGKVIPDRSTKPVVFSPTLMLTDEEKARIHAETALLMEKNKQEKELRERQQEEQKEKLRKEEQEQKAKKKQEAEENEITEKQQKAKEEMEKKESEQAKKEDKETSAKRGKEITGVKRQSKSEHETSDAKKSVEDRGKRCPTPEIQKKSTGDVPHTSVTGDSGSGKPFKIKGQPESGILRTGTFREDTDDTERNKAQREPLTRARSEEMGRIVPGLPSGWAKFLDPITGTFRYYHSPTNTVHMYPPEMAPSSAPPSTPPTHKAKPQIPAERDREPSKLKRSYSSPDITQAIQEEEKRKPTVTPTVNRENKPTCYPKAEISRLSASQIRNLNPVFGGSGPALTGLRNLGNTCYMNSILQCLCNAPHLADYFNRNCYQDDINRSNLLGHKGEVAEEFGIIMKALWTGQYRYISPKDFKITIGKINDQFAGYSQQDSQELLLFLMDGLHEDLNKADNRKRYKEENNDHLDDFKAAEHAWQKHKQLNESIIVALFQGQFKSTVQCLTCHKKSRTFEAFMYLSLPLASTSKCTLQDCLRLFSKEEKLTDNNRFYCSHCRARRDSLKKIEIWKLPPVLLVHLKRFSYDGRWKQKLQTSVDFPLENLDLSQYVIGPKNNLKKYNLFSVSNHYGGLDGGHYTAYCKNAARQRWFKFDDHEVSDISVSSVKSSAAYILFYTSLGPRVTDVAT
How it was run: as §1

[9] = target: USP9X (UniProt Q93008)
How it was run: as §1

[10] = target: UniProt O00487
How it was run: as §1

Measured: log2 ratio of Biotin-Ahx-Ub-VS probe labelling

Sequence of UniProt O00487 (O00487 whole entry): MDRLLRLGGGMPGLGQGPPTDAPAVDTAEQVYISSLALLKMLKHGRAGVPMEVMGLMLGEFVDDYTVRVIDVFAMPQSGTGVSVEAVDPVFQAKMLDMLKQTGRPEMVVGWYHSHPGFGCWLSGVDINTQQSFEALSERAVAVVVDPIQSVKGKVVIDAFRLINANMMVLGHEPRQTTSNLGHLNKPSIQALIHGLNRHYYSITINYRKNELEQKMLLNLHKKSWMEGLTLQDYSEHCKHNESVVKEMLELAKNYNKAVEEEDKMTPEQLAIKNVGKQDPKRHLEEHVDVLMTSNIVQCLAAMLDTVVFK
Sequence of USP54 (Q70EL1 whole entry): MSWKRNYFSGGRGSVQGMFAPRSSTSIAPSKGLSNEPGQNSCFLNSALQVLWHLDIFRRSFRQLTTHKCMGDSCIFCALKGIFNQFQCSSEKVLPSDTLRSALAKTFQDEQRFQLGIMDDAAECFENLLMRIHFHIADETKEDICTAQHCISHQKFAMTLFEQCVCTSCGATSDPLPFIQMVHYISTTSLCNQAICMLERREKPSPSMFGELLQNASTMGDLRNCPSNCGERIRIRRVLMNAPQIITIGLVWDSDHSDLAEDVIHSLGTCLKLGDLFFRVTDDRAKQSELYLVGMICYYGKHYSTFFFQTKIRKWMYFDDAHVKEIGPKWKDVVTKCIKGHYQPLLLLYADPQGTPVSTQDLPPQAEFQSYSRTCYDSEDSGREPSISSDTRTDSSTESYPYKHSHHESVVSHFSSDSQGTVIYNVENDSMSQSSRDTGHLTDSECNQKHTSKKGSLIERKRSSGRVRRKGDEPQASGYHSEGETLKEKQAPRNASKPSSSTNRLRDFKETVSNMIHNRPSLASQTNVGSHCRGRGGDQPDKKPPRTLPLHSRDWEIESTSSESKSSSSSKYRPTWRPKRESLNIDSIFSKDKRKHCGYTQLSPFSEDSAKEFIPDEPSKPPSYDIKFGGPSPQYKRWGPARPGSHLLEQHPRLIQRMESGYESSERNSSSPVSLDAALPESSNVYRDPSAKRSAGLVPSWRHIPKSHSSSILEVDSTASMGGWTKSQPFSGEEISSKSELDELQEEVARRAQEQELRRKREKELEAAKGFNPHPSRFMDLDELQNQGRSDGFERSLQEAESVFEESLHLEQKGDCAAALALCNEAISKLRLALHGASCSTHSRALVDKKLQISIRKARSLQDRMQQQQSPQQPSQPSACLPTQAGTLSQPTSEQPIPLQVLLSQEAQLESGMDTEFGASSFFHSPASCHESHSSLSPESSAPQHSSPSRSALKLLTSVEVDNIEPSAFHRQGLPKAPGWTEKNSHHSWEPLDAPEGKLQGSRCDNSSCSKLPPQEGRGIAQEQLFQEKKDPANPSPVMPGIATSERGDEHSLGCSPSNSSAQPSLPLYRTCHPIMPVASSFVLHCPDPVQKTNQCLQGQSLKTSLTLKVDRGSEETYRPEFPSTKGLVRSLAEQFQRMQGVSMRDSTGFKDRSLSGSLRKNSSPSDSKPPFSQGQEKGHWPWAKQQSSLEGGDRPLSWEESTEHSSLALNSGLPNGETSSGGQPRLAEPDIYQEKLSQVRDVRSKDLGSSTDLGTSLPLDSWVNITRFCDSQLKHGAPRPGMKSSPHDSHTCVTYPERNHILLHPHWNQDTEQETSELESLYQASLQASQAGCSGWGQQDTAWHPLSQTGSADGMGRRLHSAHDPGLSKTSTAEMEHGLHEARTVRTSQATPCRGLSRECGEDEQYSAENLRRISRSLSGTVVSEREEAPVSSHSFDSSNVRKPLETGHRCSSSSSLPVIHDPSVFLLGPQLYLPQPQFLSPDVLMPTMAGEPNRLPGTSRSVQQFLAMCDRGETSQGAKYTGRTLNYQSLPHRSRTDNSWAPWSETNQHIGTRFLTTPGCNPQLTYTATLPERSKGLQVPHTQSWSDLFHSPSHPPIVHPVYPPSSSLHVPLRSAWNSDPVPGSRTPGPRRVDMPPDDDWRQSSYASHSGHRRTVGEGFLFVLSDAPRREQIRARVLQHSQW
Sequence of USP46 (P62068 whole entry): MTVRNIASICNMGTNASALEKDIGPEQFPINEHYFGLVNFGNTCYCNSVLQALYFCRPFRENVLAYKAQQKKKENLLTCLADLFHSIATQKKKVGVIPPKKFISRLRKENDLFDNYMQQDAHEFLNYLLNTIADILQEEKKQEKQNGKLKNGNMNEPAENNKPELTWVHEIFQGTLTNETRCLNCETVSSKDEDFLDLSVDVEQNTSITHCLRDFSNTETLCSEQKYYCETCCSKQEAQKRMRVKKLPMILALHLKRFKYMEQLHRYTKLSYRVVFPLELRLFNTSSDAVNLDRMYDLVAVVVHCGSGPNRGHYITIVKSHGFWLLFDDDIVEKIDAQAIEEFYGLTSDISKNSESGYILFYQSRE
Sequence of USP7 (Q93009 whole entry, looked up): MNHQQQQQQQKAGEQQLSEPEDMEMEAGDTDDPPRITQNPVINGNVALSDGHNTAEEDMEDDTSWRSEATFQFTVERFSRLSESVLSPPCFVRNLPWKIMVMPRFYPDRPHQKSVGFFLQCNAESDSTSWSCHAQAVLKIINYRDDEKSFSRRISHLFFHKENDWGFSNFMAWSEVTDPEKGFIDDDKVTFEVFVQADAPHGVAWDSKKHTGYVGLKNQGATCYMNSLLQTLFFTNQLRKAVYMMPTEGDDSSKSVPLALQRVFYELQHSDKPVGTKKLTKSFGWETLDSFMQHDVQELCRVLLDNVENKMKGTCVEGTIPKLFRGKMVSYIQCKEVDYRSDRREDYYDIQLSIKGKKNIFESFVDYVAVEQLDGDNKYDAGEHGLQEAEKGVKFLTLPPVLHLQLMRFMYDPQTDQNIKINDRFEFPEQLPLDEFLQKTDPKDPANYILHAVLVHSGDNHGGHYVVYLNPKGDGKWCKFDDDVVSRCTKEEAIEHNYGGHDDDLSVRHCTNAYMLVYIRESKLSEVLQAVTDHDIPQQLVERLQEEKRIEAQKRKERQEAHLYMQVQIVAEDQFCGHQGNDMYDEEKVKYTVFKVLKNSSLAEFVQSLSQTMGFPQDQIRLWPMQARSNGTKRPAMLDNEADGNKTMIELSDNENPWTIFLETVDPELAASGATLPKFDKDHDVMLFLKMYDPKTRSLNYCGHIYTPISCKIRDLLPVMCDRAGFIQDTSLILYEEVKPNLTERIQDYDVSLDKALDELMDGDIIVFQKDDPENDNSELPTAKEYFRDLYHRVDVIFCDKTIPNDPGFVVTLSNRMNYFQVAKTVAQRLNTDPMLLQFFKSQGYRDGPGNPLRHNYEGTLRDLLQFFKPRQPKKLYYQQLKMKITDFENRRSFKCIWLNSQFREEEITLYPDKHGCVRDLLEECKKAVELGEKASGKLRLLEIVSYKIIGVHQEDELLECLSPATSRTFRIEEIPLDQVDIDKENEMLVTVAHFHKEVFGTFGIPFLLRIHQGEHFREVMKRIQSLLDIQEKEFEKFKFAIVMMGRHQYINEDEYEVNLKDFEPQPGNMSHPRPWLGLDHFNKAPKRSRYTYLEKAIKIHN

Cc1cc(NC(=O)CCl)n(-c2ccccc2)n1
inactive: [1] 0.45 | [2] -0.023 | [3] -0.584 | [4] 0.128 | [5] -0.00592 | [6] -0.0011 | [7] -0.0104 | [8] -0.118 | [9] 0.0409 | [10] -0.0689
